# High-throughput results from PubChem.
# IDE cell inh – inhibits human insulin-degrading enzyme in HEK cells; FAbetaB cleavage, fluorescence polarization; inhibition, % at 5.59 µM; 320,000 compounds, 0.41% hits;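 active = percent inhibition above the average of all tested compounds plus 3 SD, set per screening campaign, cut at about 16% in these data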;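 also: IDE supplied by intact live HEK cells; FP after avidin binding of uncleaved biotin substrate so inhibition keeps polarization high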
# Target sequence (P14735 whole entry, looked up): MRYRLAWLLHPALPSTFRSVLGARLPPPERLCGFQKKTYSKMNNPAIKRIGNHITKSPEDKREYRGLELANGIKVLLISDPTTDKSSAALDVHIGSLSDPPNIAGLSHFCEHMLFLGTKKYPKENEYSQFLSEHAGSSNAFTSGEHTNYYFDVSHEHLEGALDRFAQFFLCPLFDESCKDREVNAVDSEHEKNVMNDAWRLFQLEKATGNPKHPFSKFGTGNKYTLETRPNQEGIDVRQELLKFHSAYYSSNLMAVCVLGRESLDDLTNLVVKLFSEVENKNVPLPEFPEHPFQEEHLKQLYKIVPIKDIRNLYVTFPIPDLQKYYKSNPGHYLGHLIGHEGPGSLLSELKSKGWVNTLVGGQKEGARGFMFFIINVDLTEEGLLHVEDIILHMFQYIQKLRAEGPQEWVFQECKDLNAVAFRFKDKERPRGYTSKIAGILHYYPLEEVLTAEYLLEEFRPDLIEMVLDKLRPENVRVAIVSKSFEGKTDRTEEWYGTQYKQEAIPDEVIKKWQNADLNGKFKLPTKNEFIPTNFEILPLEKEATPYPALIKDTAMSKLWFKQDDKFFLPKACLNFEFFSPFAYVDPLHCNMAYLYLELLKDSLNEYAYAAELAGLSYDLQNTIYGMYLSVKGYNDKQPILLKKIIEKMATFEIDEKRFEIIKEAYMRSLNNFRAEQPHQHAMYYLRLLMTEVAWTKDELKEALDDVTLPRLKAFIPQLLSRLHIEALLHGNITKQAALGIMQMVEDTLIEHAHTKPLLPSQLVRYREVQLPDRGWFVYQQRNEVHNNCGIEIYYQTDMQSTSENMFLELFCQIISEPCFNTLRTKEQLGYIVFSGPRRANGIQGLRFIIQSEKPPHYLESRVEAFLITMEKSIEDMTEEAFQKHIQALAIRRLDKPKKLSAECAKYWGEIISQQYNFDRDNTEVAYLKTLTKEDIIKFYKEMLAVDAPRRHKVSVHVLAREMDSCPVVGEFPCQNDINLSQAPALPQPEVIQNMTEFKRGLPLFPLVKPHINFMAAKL
# CRFBP-R2 block – antagonists of CRF-binding protein/CRF-R2 receptor complex | inhibition, % at 11.8 µM | 350,000 compounds, 0.59% hits | HEK293 CRF-R2/CRF-BP, CRF-induced calcium fluorescence;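 active = inhibition of the ligand-induced calcium signal above about 50% at the single tested concentration, limit read from the data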
# TPT1 inhibitor – C. albicans TPT1 enzyme inhibition; 300,000 compounds, 0.81% hits; recombinant caTPT1, FP RNA substrate dephosphorylation; inhibition, % at 5 µM; AID 1962;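 active = inhibition above the mean of all tested compounds plus 3 SD, set per screening campaign, cut at about 24% in these data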
# IDE act – activators of human insulin-degrading enzyme in cells; P14735; HEK cells, FAbeta-B cleavage, fluorescence polarization; 0% vehicle, 100% cell-free pure enzyme wells; activation, % at 5.96 µM; 340,000 compounds, 0.073% hits; AID 493087;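 active = activation above the mean of all tested compounds plus 3 SD, set per screening campaign, cut at about 17% in these data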
# Myeloid diff MLP – compounds promoting myeloid differentiation; AID 624256; ER-HoxA9 myeloid progenitors, lysozyme-GFP differentiation, flow cytometry; 360,000 compounds, 1% hits; calls only at 10 µM;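 active = normalized GFP-positive differentiation at or above the plate's own cutoff, the solvent-only control mean plus 3 SD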;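 also: cells exposed to compound for four days before flow analysis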
# CRFR2-BP ag – CRF-BP/CRF-R2 complex agonism. HEK293 CRF-R2/CRF-BP, calcium dye fluorescence (FLIPR); percent of saturating CRF peptide response. activation, % at 13.2 µM. 350,000 compounds, 0.46% hits;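 active = activation of at least 50%, plus an integration ratio under a set limit after plate pattern correction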
# Hits are given with their value; . = inactive; / = not tested or not shown; + = active, no number. Only some compounds are listed: those with a hit (about 2.6% of all), similar ones and a draw of the others.
SMILES,IDE cell inh,CRFBP-R2 block,TPT1 inhibitor,IDE act,Myeloid diff MLP,CRFR2-BP ag
Cc1cc(N2CCN(S(=O)(=O)c3ccc(Cl)cc3)CC2)c2ccccc2n1,.,62.4,.,.,.,.
CCCc1cc(=O)oc2cc(C)cc(OC(C)C(=O)NCCCn3ccnc3)c12 (stereo not given),.,.,.,.,.,.
CCOc1ccc(S(=O)(=O)N2CCN(C(=O)C3CCC3)CC2)cc1,.,.,.,.,.,.
O=C(COc1ccc([N+](=O)[O-])cc1)Nc1ccc2c(c1)nc1n2CCOC1,.,.,.,.,+,.
Cn1c(=O)oc2cc(S(=O)(=O)NCC3CCCO3)ccc21 (stereo not given),.,.,.,.,+,.
O=C(O)c1ccccc1NC(=O)c1ccccc1Nc1ccccc1,.,52,.,.,+,.
CC(C)(C)n1nnnc1C(c1cccc(C#N)c1)N1CCCCCC1 (stereo not given),.,.,.,.,.,.
CC1CCc2c(sc(NC(=O)c3ccc(N4C(=O)CCC4=O)cc3)c2C(N)=O)C1 (stereo not given),.,.,/,.,.,.
O=C(CCCN1C(=O)/C(=C/c2cccs2)SC1=S)Nc1cccc(C(=O)O)c1,.,.,.,.,.,.
CC(=O)c1ccc2c3c(cccc13)C(=O)N(c1c(C)nn(C)c1C)C2=O,.,.,.,.,.,.
CCSc1ncc(/C=N/Nc2ccccc2)n1C,.,.,.,.,.,.
CN(C(=O)C1CCC(=O)N(Cc2ccccc2F)C1)C1CCOCC1 (stereo not given),.,.,.,.,.,.
C[C@H](CO)N1C[C@H](C)[C@@H](CN(C)Cc2ccc(Cl)c(Cl)c2)Oc2ccc(NC(=O)Cn3cnnn3)cc2C1=O,.,.,/,.,.,.
CC(C)OC(=O)CC(=O)c1sc2nc3c(cc2c1N)CN(C)CC3,.,.,.,/,/,103
Cc1cc2c(cc1S(=O)(=O)N1CCN(c3cccc(C)c3C)CC1)OCCN2C,.,.,.,.,.,.
O=C(NC1CCN(Cc2ccccc2)CC1)c1ccc(Cn2c(=S)[nH]c3ccc(N4CCOCC4)cc3c2=O)cc1,.,.,.,.,+,.
O=C(O)CCNc1nc(-c2ccccc2)c2cc(Br)ccc2n1,/,.,/,.,.,96
Fc1ccc(N=c2ssnc2Cl)c(F)c1,.,.,.,.,/,69.8
CCc1ccccc1NC(=O)C1CCN(S(C)(=O)=O)CC1,.,.,.,/,+,.
O=C(Nc1ccn(CCCNCc2ccc3c(c2)OCO3)c(=O)n1)OCc1ccccc1,/,110,/,.,.,.
O=C(CC1CC2CCC1C2)N1CCN(S(=O)(=O)c2ccc(C(F)(F)F)cc2)CC1 (stereo not given),/,.,/,/,.,.
COc1cc2c(cc1OC)C1(Nc3c-2c(C)nn3-c2ccccc2)C(=O)Nc2ccccc21 (stereo not given),.,.,.,.,+,.
CC(C)Cc1ccc(C(C)C(=O)O)cc1 (stereo not given),.,.,.,.,+,.
Cc1ccc(S(=O)(=O)Nc2ccc(N3CCN(C)CC3)nc2)cc1,.,.,.,.,+,.
O=C(/C=C/c1cccs1)NC(=S)NNC(=O)c1ccccc1O,.,.,.,.,/,62.6
SMILES,IDE cell inh,CRFBP-R2 block,TPT1 inhibitor,IDE act,Myeloid diff MLP,CRFR2-BP ag
CCCCNC(=O)c1sc(=S)n2c1[nH]c(=O)c1ccccc12,.,55,.,.,.,50
O=C(COc1ccccc1)NCc1ccco1,/,65,/,.,.,.
O=C(CSc1ccccc1)N1CCN(S(=O)(=O)c2ccccc2F)CC1,.,.,.,.,+,.
C(=C\c1ccccn1)/c1cccnc1,/,/,/,.,.,/
O=C(CNC(=O)c1ccc(Br)cc1)NCC(=O)OCC(=O)c1ccc([N+](=O)[O-])cc1,17.3,.,.,.,.,.
Cc1nc2c3cc(F)ccc3n(Cc3ccc(F)cc3)c2s1,.,.,.,.,+,.
CN(C)c1ccc(/C=C/c2ccncc2)cc1,/,.,/,.,+,173
CCOC(=O)N1C2c3ccccc3C(c3ccccc32)N1C(=O)OCC,/,.,/,.,.,.
O=C(Nc1ccc(Oc2ccccc2)cc1)c1csc([C@H]2C[C@H](O)[C@@H](CO)O2)n1,/,/,/,/,.,/
Cc1cn([C@H]2C[C@H](O)[C@@H](CNCc3cnc(N4CCOCC4)s3)O2)c(=O)[nH]c1=O,/,.,/,/,.,.
O=C(NC(=O)c1ccccc1)C1=C(N2CCCC2)COC1=O,.,.,/,.,.,.
